Assay results published in the supplement of paper PMC10849652.
The full data set covers some 7,900 targets. This sample favours those with a hit. About 0.6% of all pairs of compound and target were hits. Values without a mark were called inactive.

Assays:
Experiment in all cases: log2 fold change, soluble protein after heating vs DMSO (PISA); higher = thermal stabilisation; K562 cells, 10 uM, 30 min; active = over 0.2 and 3.5 SD of the protein, either way, in both replicates (recomputed)
[1] = compound: CS(=O)(=O)c1ccc(-c2cnc(N)c(C(=O)Nc3ccccc3)n2)cc1
How it was run: (§1)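 Soluble protein was defined as the supernatant after 21,000xg for 90 min. It came from K562 cells at 2×10^6 cells/mL given 10 μM compound for 30 min, heated in aliquots for 3 min across 48°C-58°C, pooled, and extracted in PBS with 0.5% NP-40 at 4°C, and was quantified by TMTpro 16plex LC-MS/MS with equalised channel sums. Thermal stability against control samples, from duplicates, is reported as log2 fold change.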

[2] = compound: C[C@@H](Oc1cc(-c2cnn(C3CCNCC3)c2)cnc1N)c1c(Cl)ccc(F)c1Cl [crizotinib]
How it was run: as §1

[3] = compound: C[C@@H]1COCCN1C2=NC(=NC(=C2)C3(CC3)S(=O)(=O)C)C4=C5C=CNC5=CC=C4
How it was run: as §1

[4] = compound: C[C@H](C1=CC=C(C=C1)C(=O)NC2=C3C=CNC3=NC=C2)N
How it was run: as §1

[5] = compound: C[C@H](Nc1ncnc2nc[nH]c12)c1cc2cccc(Cl)c2c(=O)n1-c1ccccc1 [duvelisib]
How it was run: as §1

[6] = compound: Cc1cc(Nc2cc(CN3CCOCC3)c3nc(C)c(Cc4ccc(Cl)cc4F)n3n2)n[nH]1 [gandotinib]
How it was run: as §1

[7] = compound: Cc1cc(Nc2cc(N3CCN(C)CC3)nc(Sc3ccc(NC(=O)C4CC4)cc3)n2)n[nH]1 [tozasertib]
How it was run: as §1

[8] = compound: Cc1cc(SCc2sc(-c3ccc(C(F)(F)F)cc3)nc2C)ccc1OCC(=O)O
How it was run: as §1

[9] = compound: Cc1ccc(-n2nc(C(C)(C)C)cc2NC(=O)Nc2ccc(OCCN3CCOCC3)c3ccccc23)cc1 [doramapimod]
How it was run: as §1

[10] = compound: Cc1ccc(C(=O)N(CCCN)[C@@H](c2nc3cc(Cl)ccc3c(=O)n2Cc2ccccc2)C(C)C)cc1 [ispinesib]
How it was run: as §1

Sequence of UniProt P78363 (P78363 whole entry, looked up): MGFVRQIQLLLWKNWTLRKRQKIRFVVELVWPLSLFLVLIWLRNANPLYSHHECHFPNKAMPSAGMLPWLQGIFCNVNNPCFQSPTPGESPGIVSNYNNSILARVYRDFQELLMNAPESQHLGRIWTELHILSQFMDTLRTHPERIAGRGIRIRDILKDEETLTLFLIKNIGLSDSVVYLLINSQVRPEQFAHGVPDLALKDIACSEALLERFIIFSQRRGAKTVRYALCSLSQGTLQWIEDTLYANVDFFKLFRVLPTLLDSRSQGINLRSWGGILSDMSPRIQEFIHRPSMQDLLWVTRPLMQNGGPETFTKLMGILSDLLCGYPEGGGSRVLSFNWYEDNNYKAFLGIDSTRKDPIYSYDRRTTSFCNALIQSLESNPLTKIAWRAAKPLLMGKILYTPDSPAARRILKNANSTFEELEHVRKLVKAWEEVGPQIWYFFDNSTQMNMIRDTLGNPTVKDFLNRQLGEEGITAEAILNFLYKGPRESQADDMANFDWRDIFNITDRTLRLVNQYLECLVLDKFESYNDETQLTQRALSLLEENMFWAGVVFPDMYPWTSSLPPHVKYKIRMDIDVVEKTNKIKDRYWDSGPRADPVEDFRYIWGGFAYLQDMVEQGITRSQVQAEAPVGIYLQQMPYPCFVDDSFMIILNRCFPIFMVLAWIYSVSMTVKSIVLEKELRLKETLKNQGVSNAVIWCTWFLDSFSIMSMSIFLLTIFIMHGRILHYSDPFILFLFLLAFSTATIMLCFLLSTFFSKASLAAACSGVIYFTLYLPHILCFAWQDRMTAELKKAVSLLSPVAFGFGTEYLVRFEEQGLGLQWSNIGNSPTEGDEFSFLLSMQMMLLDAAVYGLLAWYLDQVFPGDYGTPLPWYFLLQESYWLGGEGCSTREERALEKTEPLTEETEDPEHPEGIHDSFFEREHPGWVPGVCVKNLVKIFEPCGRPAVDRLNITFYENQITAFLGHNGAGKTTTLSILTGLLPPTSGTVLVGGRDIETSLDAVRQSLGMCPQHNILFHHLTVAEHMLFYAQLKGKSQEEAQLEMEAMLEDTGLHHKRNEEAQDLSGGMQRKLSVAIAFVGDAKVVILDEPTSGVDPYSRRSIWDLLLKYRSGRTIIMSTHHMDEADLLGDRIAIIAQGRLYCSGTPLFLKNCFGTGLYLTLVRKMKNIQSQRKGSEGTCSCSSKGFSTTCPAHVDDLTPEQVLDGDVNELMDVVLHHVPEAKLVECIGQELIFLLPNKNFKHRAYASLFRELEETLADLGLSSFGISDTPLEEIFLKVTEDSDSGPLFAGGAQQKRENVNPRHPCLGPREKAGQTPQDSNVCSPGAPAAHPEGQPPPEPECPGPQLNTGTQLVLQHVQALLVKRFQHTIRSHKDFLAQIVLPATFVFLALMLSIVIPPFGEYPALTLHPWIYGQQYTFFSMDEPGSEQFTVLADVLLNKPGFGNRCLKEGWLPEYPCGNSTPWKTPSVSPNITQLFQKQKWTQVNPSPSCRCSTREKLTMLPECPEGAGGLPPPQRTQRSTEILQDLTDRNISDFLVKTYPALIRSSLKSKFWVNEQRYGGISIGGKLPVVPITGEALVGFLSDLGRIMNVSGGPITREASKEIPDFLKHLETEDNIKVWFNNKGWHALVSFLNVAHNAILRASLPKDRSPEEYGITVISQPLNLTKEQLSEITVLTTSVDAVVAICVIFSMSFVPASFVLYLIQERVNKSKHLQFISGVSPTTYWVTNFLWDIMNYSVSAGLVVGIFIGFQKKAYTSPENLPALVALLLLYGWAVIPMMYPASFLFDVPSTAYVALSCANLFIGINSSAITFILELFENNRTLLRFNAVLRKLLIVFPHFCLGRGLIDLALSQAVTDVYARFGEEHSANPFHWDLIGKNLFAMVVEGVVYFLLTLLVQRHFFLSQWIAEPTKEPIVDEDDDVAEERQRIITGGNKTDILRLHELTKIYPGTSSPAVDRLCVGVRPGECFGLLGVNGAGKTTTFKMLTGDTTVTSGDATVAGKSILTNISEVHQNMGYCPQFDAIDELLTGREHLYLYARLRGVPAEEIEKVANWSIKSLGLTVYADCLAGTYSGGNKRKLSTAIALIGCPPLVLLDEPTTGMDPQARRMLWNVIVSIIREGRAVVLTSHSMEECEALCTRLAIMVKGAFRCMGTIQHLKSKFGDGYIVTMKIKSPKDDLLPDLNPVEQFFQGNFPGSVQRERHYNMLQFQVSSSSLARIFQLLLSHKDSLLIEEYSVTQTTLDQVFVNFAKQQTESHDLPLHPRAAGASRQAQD
Sequence of UniProt Q7Z3C6 (Q7Z3C6 whole entry, looked up): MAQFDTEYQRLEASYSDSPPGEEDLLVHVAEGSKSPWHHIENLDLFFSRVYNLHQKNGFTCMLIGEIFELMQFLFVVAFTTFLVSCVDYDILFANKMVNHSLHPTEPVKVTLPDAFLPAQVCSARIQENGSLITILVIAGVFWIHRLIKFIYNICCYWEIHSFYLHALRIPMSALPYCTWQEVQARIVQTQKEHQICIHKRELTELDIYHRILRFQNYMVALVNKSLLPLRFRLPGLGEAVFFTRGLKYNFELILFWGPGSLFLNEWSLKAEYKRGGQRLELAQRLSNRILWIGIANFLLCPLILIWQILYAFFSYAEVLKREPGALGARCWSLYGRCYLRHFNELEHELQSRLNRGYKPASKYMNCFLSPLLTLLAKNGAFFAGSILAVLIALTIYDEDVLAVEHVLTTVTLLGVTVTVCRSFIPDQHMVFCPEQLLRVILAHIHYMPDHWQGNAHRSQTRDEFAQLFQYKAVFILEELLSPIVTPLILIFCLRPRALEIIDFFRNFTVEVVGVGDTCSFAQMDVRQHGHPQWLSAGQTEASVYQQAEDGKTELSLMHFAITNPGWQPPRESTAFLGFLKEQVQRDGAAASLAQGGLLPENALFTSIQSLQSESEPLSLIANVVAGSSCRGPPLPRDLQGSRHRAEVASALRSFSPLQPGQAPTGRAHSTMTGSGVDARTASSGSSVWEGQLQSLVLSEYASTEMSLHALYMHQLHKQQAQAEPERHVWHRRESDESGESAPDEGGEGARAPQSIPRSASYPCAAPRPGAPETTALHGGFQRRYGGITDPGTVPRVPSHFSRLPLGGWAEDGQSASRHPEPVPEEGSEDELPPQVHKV
Sequence of UniProt Q8WV93 (Q8WV93 whole entry, looked up): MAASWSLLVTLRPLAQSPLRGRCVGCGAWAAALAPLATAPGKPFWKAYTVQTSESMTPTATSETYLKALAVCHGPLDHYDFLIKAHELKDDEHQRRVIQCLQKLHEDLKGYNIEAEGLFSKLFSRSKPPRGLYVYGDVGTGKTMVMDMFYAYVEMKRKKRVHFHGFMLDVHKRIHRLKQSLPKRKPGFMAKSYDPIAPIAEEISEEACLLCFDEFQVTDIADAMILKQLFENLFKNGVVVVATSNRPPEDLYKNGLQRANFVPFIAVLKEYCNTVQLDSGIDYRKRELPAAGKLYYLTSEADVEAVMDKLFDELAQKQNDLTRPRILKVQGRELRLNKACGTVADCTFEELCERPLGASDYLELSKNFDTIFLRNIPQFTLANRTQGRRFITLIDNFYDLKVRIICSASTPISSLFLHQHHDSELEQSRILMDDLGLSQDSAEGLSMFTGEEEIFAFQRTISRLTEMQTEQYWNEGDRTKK
Sequence of UniProt Q9Y679 (Q9Y679 whole entry, looked up): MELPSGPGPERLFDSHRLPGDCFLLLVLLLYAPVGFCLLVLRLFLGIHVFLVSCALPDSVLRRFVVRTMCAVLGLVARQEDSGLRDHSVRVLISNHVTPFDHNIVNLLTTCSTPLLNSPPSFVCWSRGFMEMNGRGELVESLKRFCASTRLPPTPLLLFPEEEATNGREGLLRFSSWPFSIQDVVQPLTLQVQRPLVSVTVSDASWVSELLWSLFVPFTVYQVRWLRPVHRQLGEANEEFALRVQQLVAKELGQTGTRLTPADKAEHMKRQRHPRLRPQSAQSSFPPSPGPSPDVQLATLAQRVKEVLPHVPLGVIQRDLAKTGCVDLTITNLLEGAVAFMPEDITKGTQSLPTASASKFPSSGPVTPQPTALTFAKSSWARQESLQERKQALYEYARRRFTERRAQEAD
Sequence of UniProt Q9Y487 (Q9Y487 whole entry, looked up): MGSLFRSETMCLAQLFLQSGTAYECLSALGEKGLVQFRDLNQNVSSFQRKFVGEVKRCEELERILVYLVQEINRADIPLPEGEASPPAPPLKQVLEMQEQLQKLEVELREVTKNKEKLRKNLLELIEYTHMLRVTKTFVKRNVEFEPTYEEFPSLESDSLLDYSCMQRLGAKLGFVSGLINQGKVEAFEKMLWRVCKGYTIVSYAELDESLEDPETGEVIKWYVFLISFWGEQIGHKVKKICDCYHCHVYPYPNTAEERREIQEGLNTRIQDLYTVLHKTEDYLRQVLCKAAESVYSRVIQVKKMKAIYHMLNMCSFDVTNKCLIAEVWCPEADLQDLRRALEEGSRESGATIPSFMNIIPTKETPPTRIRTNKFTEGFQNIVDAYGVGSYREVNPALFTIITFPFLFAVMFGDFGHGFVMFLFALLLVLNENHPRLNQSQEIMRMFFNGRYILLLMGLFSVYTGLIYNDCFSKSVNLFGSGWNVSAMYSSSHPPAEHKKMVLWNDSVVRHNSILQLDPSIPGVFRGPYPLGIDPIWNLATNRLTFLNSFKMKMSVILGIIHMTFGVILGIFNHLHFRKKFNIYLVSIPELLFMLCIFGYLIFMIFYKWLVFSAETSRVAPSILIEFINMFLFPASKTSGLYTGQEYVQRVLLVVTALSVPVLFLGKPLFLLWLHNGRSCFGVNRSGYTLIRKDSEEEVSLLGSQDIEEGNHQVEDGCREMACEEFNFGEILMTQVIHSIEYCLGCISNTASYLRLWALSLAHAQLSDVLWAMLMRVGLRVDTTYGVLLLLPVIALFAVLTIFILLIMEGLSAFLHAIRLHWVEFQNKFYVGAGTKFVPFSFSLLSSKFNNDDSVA
Sequence of UniProt P36405 (P36405 whole entry, looked up): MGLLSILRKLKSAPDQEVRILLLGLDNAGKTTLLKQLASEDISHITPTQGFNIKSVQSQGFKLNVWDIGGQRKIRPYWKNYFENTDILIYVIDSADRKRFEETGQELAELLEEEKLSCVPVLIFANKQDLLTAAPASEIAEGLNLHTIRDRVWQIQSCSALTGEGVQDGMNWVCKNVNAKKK

| Target | log2 fold change [1] | log2 fold change [2] | log2 fold change [3] | log2 fold change [4] | log2 fold change [5] | log2 fold change [6] | log2 fold change [7] | log2 fold change [8] | log2 fold change [9] | log2 fold change [10] |
| --- | --- | --- | --- | --- | --- | --- | --- | --- | --- | --- |
| AIFM2 (UniProt Q9BRQ8) | 0.039 | 0.098 | -0.013 | -0.067 | 0.07 | 0.022 | -0.029 | -0.032 | 0.08 | 0.207 (active) |
| ANAPC2 (UniProt Q9UJX6) | -0.025 | -0.084 | 0.034 | 0.035 | 0.027 | -0.044 | 0.012 | 0.028 | 0.022 | -0.02 |
| AP2B1 isoform 2 (UniProt P63010) | 0.022 | -0.029 | -0.005 | -0.161 | 0.004 | 0.016 | -0.056 | 0.007 | -0.006 | 0.014 |
| ANXA5 (UniProt P08758) | 0.03 | 0.045 | 0.108 | -0.002 | 0.043 | -0.083 | 0.041 | 0.052 | -0.059 | 0.006 |
| ADPRHL2 (UniProt Q9NX46) | 0.052 | 0.092 | 0.045 | -0.072 | 0.17 | 0.07 | -0.077 | 0.039 | -0.017 | 0.303 (active) |
| ARL3 (UniProt P36405) | 0.029 | 0.041 | 0.019 | -0.017 | 0.08 | 0.025 | 0.033 | -0.012 | -0.003 | 0.063 |
| ADH5 (UniProt P11766) | -0.021 | 0.033 | 0.032 | -0.033 | -0.002 | -0.014 | -0.003 | -0.031 | -0.033 | -0.003 |
| BRD8 (UniProt Q9H0E9) | 0 | -0.021 | 0.018 | 0.06 | -0.009 | -0.013 | 0.046 | -0.054 | 0.023 | -0.022 |
| ATG9A (UniProt Q7Z3C6) | 0.074 | -0.11 | 0.036 | 0.036 | 0.042 | -0.062 | 0.012 | 0.069 | -0.016 | -0.239 (active) |
| ATP6V1C1 (UniProt P21283) | -0.05 | 0.1 | -0.05 | 0.14 | 0.049 | 0.033 | 0.116 | 0.041 | 0.015 | 0.122 |
| AGPAT1 (UniProt Q99943) | 0.017 | 0.187 | 0.043 | -0.018 | 0.041 | -0.106 | 0.012 | 0.014 | 0.019 | 0.096 |
| ACTR1B (UniProt P42025) | 0 | -0.009 | 0.156 | 0.072 | 0.009 | -0.167 | 0.073 | -0.022 | 0 | 0.124 |
| AGO1 (UniProt Q9UL18) | -0.071 | -0.064 | -0.007 | 0.006 | -0.116 | 0.094 | -0.153 | 0.002 | -0.066 | 0.125 |
| ATP6V1F isoform 2 (UniProt Q16864) | -0.303 | 0.034 | -0.025 | -0.031 | 0.309 | 0.138 | 0.06 | -0.043 | 0.007 | 0.076 |
| ACSL3 (UniProt O95573) | 0.009 | -0.013 | 0.011 | -0.024 | 0.043 | -0.046 | 0.001 | 0.097 | -0.033 | -0.024 |
| ADRM1 (UniProt Q16186) | 0.006 | -0.109 | -0.028 | 0.138 | -0.036 | -0.056 | -0.028 | 0.069 | 0.041 | -0.05 |

| Target | log2 fold change [1] | log2 fold change [2] | log2 fold change [3] | log2 fold change [4] | log2 fold change [5] | log2 fold change [6] | log2 fold change [7] | log2 fold change [8] | log2 fold change [9] | log2 fold change [10] |
| --- | --- | --- | --- | --- | --- | --- | --- | --- | --- | --- |
| ARFGAP2 (UniProt Q8N6H7) | -0.04 | 0.042 | 0.062 | 0.007 | 0.033 | -0.101 | 0.026 | 0.066 | -0.009 | 0.039 |
| AMD1 (UniProt P17707) | -0.058 | 0.059 | 0.035 | – | – | 0.043 | 0.105 | – | -0.07 | 0.008 |
| AP2M1 (UniProt C9JTK4) | 0.105 | 0.048 | 0.158 | 0.08 | 0.147 | – | 0.057 | -0.03 | 0.032 | – |
| AUP1 (UniProt Q9Y679) | -0.032 | -0.123 | 0.071 | -0.015 | -0.05 | -0.181 | -0.012 | 0.06 | -0.033 | -0.41 (active) |
| ANK2 (UniProt Q01484) | 0.066 | 0.062 | – | -0.005 | 0.21 | -0.092 | 0.011 | 0.089 | 0.055 | -0.188 |
| AFDN isoform 1 (UniProt P55196) | 0.004 | 0.088 | 0.371 | 0.111 | 0.054 | 0.183 | – | 0.068 | 0.116 | 0.11 |
| ATF7 isoform 6 (UniProt P17544) | -0.131 | 0.061 | 0.02 | -0.088 | -0.093 | – | -0.032 | -0.054 | 0.158 | 0.223 |
| AFG1L (UniProt Q8WV93) | -0.04 | -0.027 | 0.074 | 0.001 | 0.078 | – | -0.147 | -0.019 | 0.002 | -0.253 |
| ATP6V0A2 (UniProt Q9Y487) | -0.002 | -0.197 | -0.048 | 0.07 | -0.062 | -0.006 | 0.014 | 0.064 | 0.09 | -0.18 |
| AP4S1 (UniProt Q9Y587) | -0.027 | -0.028 | 0.065 | 0.133 | -0.122 | – | – | 0.013 | -0.088 | – |
| ABCA4 (UniProt P78363) | 0.286 | 0.035 | 0.036 | 0.019 | – | 0.452 | -0.055 | – | 0.004 | -0.119 |
| AMFR (UniProt Q9UKV5) | -0.008 | -0.04 | 0.018 | -0.034 | 0.028 | 0.012 | -0.029 | 0.071 | 0.057 | -0.331 (active) |
| AP2A2 isoform 2 (UniProt O94973) | 0.022 | -0.076 | -0.033 | -0.186 | 0.009 | -0.057 | -0.091 | -0.021 | 0.03 | 0.024 |
| ALG11 (UniProt Q2TAA5) | 0.142 | 0.007 | 0.103 | -0.04 | 0.059 | -0.129 | 0.036 | 0.015 | 0.038 | 0.029 |
| APOBEC3G (UniProt Q9HC16) | -0.065 | 0.059 | -0.165 | – | -0.189 | – | 0.013 | 0.102 | 0.023 | -0.01 |
